Measurements taken from PubChem BioAssay (NCI).
The panel holds about 79,000 compounds, 15% with a hit somewhere; the sample as a whole holds those more often. A number with no mark means an inactive call. No stated cut-off is given here; in the data, active means growth inhibition above about 70%; inactive means the rest.

Assay: NCI Yeast Anticancer Drug Screen. Data for the rad50 strain (AID 155);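 further: 0% = growth of vehicle-only cultures of the same strain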
Conditions: S. cerevisiae rad50 strain growth inhibition; at 50.0 µM; hits give high values
Outline: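 Yeast carrying a defined DNA repair defect were exposed to test compounds, and growth was compared with vehicle-treated controls to give percent inhibition.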
`CCCC(=O)Nc1cn(COC)c(C(=O)N2C[C@H]3C[C@@]34C2=CC(=O)c2[nH]cc(C)c24)n1` showed a growth inhibition of 49.9%. In the case of `O=C(O)c1ccccc1C(=O)c1ccc(Br)cc1`, the growth inhibition is reported as 8.4%. In the case of `C=C1CC[N+]2(CCCCCC)CCCC12` (configuration not stated), the growth inhibition is reported as 2.5%. `COc1ccc2ncc(COC(=O)NC3CCCCC3)c(COC(=O)NC3CCCCC3)c2c1` showed a growth inhibition of 36.9%. For `BrCCCOc1ccccc1`, the growth inhibition was -23.7%. With `CCN(CC)C(=O)c1cccc2c1OCO2` the growth inhibition was -17.7%. In the case of `CC(=O)Oc1ccccc1Cl`, the growth inhibition is reported as 18.1%. `O=C(O)c1ccc(O)cc1` showed a growth inhibition of 14.3%. `CCOC(=O)NC(=O)c1cn(C2OC(CO)C(O)C2O)c(=O)[nH]c1=O` (configuration not stated) gave a growth inhibition of 10.3%. For `CCNC(=S)OC1CCC2(C)C(=CCC3C2CCC2(C)C(C(C)CCC(CC)C(C)C)CCC32)C1` (configuration not stated), the growth inhibition was -1.7%. For `O=C(O)CCC(C(=O)O)N(Cc1ccccc1)Cc1ccccc1` (configuration not stated), the growth inhibition was 11.4%. With `Fc1ccc(-c2nc3ccccc3[nH]2)cc1` the growth inhibition was -9.6%. In the case of `Cc1ccc(S(=O)(=O)NCCN)cc1`, the growth inhibition is reported as 9.45%. `N/C(=N\c1nc(N)cc(N)n1)Nc1ccc(S(N)(=O)=O)cc1` showed a growth inhibition of -15.2%. With `O=C(O)CNC(=O)OCc1ccccc1` the growth inhibition was -35.9%. For `CCCOC(=O)O[C@H]1CC[C@@]2(C)C(=CC[C@H]3[C@@H]4CC[C@H]([C@H](C)CCCC(C)C)[C@@]4(C)CC[C@@H]32)C1`, the growth inhibition was -34.6%. `c1ccc(-c2cc3nc4ccccc4nc3o2)cc1` showed a growth inhibition of -6.65%.
